Source: publication PMC4336329 (PLoS ONE, 2015)
The whole screen tested about 310,000 compounds, of which about 14,000 (4.5%) showed an effect of 50% or more. The effect is printed as a negative number. The full list was thinned out, with strong results kept by preference.

Molecular target: human ether-à-go-go-related gene (hERG) potassium channel (human, UniProt Q12809)
Experiment: primary screen, population patch clamp on CHO cells stably expressing hERG; higher = less effect of the substance
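Note: peak tail current of the secondary pulse compared with the same well before compound.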

Sequence of human ether-à-go-go-related gene (hERG) potassium channel (Q12809 whole entry, looked up): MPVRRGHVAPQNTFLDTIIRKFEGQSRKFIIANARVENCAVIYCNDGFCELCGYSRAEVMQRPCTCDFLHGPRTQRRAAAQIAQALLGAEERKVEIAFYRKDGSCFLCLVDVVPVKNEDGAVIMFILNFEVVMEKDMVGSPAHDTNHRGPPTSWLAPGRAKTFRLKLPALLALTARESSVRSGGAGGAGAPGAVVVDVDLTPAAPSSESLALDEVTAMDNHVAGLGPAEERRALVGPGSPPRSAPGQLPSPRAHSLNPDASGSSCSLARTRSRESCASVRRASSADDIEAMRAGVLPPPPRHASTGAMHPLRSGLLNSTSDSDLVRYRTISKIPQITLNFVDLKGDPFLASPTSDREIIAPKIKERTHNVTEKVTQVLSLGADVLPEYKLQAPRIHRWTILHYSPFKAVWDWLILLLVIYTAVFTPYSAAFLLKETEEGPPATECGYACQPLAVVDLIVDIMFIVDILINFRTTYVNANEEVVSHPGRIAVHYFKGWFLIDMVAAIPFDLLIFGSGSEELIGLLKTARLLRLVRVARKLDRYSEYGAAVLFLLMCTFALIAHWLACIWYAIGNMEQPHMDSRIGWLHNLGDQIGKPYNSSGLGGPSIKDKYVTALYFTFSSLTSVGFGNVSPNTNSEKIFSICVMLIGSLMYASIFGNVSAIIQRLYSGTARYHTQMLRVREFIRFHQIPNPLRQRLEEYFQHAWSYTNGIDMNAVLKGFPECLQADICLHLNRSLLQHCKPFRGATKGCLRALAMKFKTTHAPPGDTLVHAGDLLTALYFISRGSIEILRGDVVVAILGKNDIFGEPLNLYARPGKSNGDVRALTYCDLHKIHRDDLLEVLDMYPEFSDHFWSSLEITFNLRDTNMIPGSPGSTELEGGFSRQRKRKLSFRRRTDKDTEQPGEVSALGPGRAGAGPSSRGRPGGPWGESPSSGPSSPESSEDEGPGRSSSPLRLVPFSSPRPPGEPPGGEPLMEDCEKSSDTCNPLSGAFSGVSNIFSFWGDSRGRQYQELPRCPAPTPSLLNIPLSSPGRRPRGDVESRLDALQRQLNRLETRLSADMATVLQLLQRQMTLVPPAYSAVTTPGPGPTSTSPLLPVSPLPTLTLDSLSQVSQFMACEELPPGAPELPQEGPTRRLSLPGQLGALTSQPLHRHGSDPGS

Structure (SMILES) | hERG current change (%, negative = inhibition) at 10uM
CCCCCn1c(SCC2CCCO2)nc2cc(C(=O)N3CCC(C(N)=O)CC3)ccc2c1=O (stereo not shown) | -64.7%
O=C(CSc1ncc(C(=O)O)n1-c1ccc(F)cc1)NCc1ccc2c(c1)OCO2 | 35.8%
CC(C)c1ccc(NC2CCCN(C(=O)c3cccnc3)C2)cc1 (stereo not shown) | 0.148%
CSc1ccc(CN(C)CCc2ccccn2)cc1.O=C(O)C(=O)O | -64.4%
COc1cc(OC)c(OC)cc1CN1CCN(Cc2cccc(F)c2)CC1.O=C(O)C(=O)O | 10.2%
O=C(c1ccc2c(c1)OCO2)C1CCCN(Cc2ccc(F)c(F)c2)C1 (stereo not shown) | -65.4%
CN(C(=O)COc1cc(=O)n(C)c2ccccc12)c1ccc(Cl)cc1 | -29.2%
Cc1cc(NCCCN(C)C)n2c(nc3ccccc32)c1C#N | -1.49%
Clc1ccc(C(c2nnnn2C2CCCC2)N2CCN(Cc3ccncc3)CC2)cc1 (stereo not shown) | -71.7%
Fc1ccc(OCCOCCN2CCNCC2)cc1.O=C(O)C(=O)O | 6.98%
CN1C(=O)N(C)C(=O)C(CCc2ccncc2)(CCc2ccncc2)C1=O | -51.2%
COC(=O)CN(c1ccc(Cl)cc1C)S(C)(=O)=O | 13.9%
O=C(CNc1cc(S(=O)(=O)N2CCCC2)ccc1OCC(F)(F)F)Nc1cc(Cl)cc(Cl)c1 | 6.5%
OCCC1CN(Cc2ccncc2)CCN1C1CCCC1 (stereo not shown) | -8.58%
CCCS(=O)(=O)N1CCCC(C(=O)NCc2ccc(C)cc2)C1 (stereo not shown) | 4.91%
CC1CN(C(=O)CSc2nc(N)cc(N)n2)CC(C)O1 (stereo not shown) | -10.3%
CC(C)Cc1ccc(CN2CCCC(NC(=O)CCN3CCCCC3=O)C2)cc1 (stereo not shown) | -45.3%
Cc1cccc(N/C(N)=N/c2nc(C)cc(C)n2)c1 | -28%
CCCC1=Nc2cc(C(=O)NCCCN3CCOCC3)ccc2Sc2ccccc21 | -9.32%
CCN(CC(=O)Nc1ccc(NC(C)=O)cc1)C(=O)C1CCCN(C(=O)c2ccc(Cl)cc2)C1 (stereo not shown) | -3.75%
CCOC(=O)C1(Cc2ccc(OC)cc2)CCN(C(=O)CCc2cnccn2)CC1 | -7.37%
COc1cccc(NC(=O)CN(C)C(C)C(=O)Nc2ccc(S(=O)(=O)N3CCOCC3)cc2)c1 (stereo not shown) | -15.1%
